Experimental data published in PubChem BioAssay (Tox21).
Results filed as inconclusive are left out. Calls of active or inactive are those of the source. Unless noted, calls follow the shape of the full dose curve.

Tests used:
[1] = Nuclear factor erythroid 2-related factor 2/antioxidant responsive element (Nrf2/ARE) small molecule agonists: qHTS cell viability counter screen in human keratinocytes (AID 1919968; active = well fitted curve in the direction sought with a large enough effect in the repeat runs; an effect the other way counts as inactive or inconclusive; also: nearly all actives have a fitted effect of over 55% in size)
Procedure, shortened: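 Viability counter-screen: KeratinoSens reporter cells, DMSO-delivered compounds, 23 h at 37 C, CellTiter-Fluor fluorescence.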

[2] = Nuclear factor erythroid 2-related factor 2/antioxidant responsive element (Nrf2/ARE) small molecule agonists: luciferase reporter gene qHTS assay in human keratinocytes (AID 1919969); also: nearly all actives have a fitted effect of over 35% in size
[3] = target: Gonadotropin-releasing hormone receptor (Homo sapiens) (UniProt P30968); experiment: Human gonadotropin-releasing hormone receptor (GnRHR) small molecule agonists, calcium flux assay in GnRHR-HEK293 cells (AID 1920063); also: nearly all actives have a fitted effect of over 35% in size
Procedure, shortened: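 Tox21-format agonist screen using human GnRHR-expressing HEK293 cells and a fluorescent calcium dye; kinetic 3-min fluorescence reading after compound addition, 15-point concentration series run in triplicate.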

[4] = target: KiSS-1 receptor (Homo sapiens) (UniProt Q969F8); experiment: Human kisspeptin (KISS1R) small molecule agonists, calcium flux assay in KISS1R-HEK293 cells (AID 1920064; active = well fitted curve in the direction sought with a large enough effect in the repeat runs; an effect the other way counts as inactive or inconclusive)
Procedure, shortened: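 Intracellular calcium mobilization in KISS1R-HEK293 cells was recorded by fluorescence (Ex/Em 480/540) for 3 min following compound addition to cells pre-loaded 1 h with calcium dye.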

[5] = G protein-coupled receptor (GPCR) small molecule agonists, calcium flux assay: HEK293 wild type cell line counter screen (AID 1920065)
Procedure, shortened: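 In this agonist-mode screen, ATP is the positive control and DMSO the vehicle. Cells grow 18 h before a 1 h dye incubation at 37 C; signal is taken at Ex/Em 480/540 over 3 min.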

[6] = p53 small molecule agonists, cell-based qHTS assay with human liver microsomes (AID 1963577);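 also: p53 response element beta-lactamase reporter cells with liver microsomes plus NADPH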
Procedure, shortened: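 Reporter activation was measured by LiveBLAzer fluorescence intensity in p53RE-bla cells, which had been exposed to compounds for 16 h at 37 C alongside 0.5 mg/mL human liver microsomes and 0.5 mg/mL NADPH (final concentrations).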

[7] = p53 small molecule agonists, cell-based qHTS assay with rat liver microsomes (AID 1963578)
Procedure, shortened: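 Compound in DMSO added to p53RE-bla cells 5 h post-plating; rat microsomes/NADPH 0.5 mg/mL final; 16 h, 37 C; LiveBLAzer 2 h RT.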

[8] = p53 small molecule agonists, cell-based qHTS assay with human liver microsomes: qHTS cell viability counter screen (AID 1963579); also: nearly all actives have a fitted effect of over 45% in size
Procedure, shortened: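 HLM-supplemented (0.5 mg/mL final) and NADPH-supplemented (0.5 mg/mL final) p53RE-bla cultures, 4,000 cells per well, were dosed with compounds in DMSO for 16 h at 37 C; luminescent ATP detection (CellTiter-Glo, 30 min, room temperature) quantified surviving cells.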

[9] = p53 small molecule agonists, cell-based qHTS assay with rat liver microsomes: qHTS cell viability counter screen (AID 1963580); also: nearly all actives have a fitted effect of over 45% in size
Procedure, shortened: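 In HCT-116 cells carrying a p53 response element-bla reporter, compounds were metabolically activated in situ by rat liver microsomes with NADPH over 16 h. Cell ATP content then served as the cytotoxicity measure.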

[10] = p53 small molecule agonists, cell-based qHTS assay: qHTS cell viability counter screen (AID 1963581); also: nearly all actives have a fitted effect of over 45% in size
Procedure, shortened: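 Compounds are pinned onto HCT-116 p53RE-bla cells and left 16 h at 37 C. Following the reporter FRET read, ATP is quantified by CellTiter-Glo luminescence after 30 min at room temperature.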

[11] = p53 small molecule agonists, cell-based qHTS assay (AID 1963582; active = well fitted activation curve with a large enough effect in the signal ratio in the repeat runs, not every such curve was filed as active; the % refers to the signal ratio)
Procedure, shortened: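 Agonist activity was scored from beta-lactamase FRET fluorescence in p53RE-bla cells treated 16 h at 37 C with compounds in DMSO, substrate incubation being 2 h at room temperature.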

[12] = target: 5-hydroxytryptamine receptor 2A (Homo sapiens) (UniProt P28223); experiment: 5-hydroxytryptamine receptor 2A (HTR2A) small molecule antagonists, cell-based qHTS assay (AID 1963586); also: nearly all actives have a fitted effect of over 45% in size
Procedure, shortened: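 Antagonist-mode intracellular calcium assay: DOI (4 nM) added after 5 min compound pre-incubation at room temperature to dye-loaded HTR2A-CHO cells. Fluorescence followed for 3 min, sampled every second.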

[13] = target: 5-hydroxytryptamine receptor 2A (Homo sapiens) (UniProt P28223); experiment: 5-hydroxytryptamine receptor 2A (HTR2A) small molecule agonists, cell-based qHTS assay (AID 1963587); also: nearly all actives have a fitted effect of over 30% in size
Procedure, shortened: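 HTR2A-CHO cells, plated 18 h at 37 C/5% CO2, dye-loaded 1 h at 37 C; compounds in DMSO added by pin tool (agonist mode). Intracellular calcium flux read as kinetic fluorescence on FDSS over 2 min at 1 s intervals.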

[14] = target: Muscarinic acetylcholine receptor M1 (Homo sapiens) (UniProt P11229); experiment: Cholinergic receptor muscarinic 1 (CHRM1) small molecule antagonists, cell-based qHTS assay (AID 1963588); also: nearly all actives have a fitted effect of over 40% in size
Procedure, shortened: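 CHRM1-CHO calcium-flux assay, antagonist mode. Cells were seeded 18 h, dye-loaded 1 h at 37 C and given compound for 5 min at RT, then acetylcholine was added at 50nM. FDSS fluorescence was read 3 min; 15 concentrations, three runs.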

[15] = target: Muscarinic acetylcholine receptor M1 (Homo sapiens) (UniProt P11229); experiment: Cholinergic receptor muscarinic 1 (CHRM1) small molecule agonists, cell-based qHTS assay (AID 1963589); also: nearly all actives have a fitted effect of over 35% in size
Procedure, shortened: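 Stable CHRM1-CHO cells (human receptor) were incubated 18 h, dye-loaded for 1 h at 37 C and exposed to test compounds for agonist activity, with calcium-dependent fluorescence followed kinetically.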

[16] = cAMP Responsive Elements (CRE) small molecule agonists, cell-based qHTS assay (AID 1963590)
Procedure, shortened: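 FRET-based beta-lactamase readout (LiveBLAzer B/G, 2 h RT) quantified CRE activation in HEK 293T CRE-bla cells after 3 h treatment with DMSO-dissolved compounds.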

[17] = cAMP Responsive Elements (CRE) small molecule antagonists, cell-based qHTS assay (AID 1963591; active = well fitted inhibition curve with a large enough effect in the signal ratio in the repeat runs, not every such curve was filed as active; the % refers to the signal ratio)
Procedure, shortened: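 qHTS in CRE-bla HEK 293T cells: compound in DMSO, then 0.25 uM NKH477 (final), 3 h at 37 °C/5% CO2; beta-lactamase FRET read-out after 2 h substrate incubation.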

[18] = target: Beta-2 adrenergic receptor (Homo sapiens) (UniProt P07550); experiment: Adrenergic beta2 receptor (ADRB2) small molecule antagonists, cell-based qHTS assay (AID 1963592); also: series mostly up to about 92 µM; nearly all actives have a fitted effect of over 50% in size
Procedure, shortened: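 Cells (CHO, stable ADRB2 overexpression) incubated 18-20hr at 37C; compounds added from DMSO; agonist mix (1nM isoproterenol, 100uM IBMX, 25uM Ro-20-1724) added; 0.5hr RT; d2-cAMP and anti-cAMP-cryptate added; 1hr RT; 665/615 nm read.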

[19] = target: D(2) dopamine receptor (Homo sapiens) (UniProt P14416); experiment: Dopamine D2 receptor (DRD2) small molecule agonists, cell-based qHTS assay (AID 1963594); also: nearly all actives have a fitted effect of over 35% in size
Procedure, shortened: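 HEK293 cells stably expressing DRD2 were cultured 24 h at 37 C, then given Ro20-1724 (0.1 mM final) and compounds for 10 min at room temperature. NKH477 (200nM) was then added for 30 min. cAMP was read by HTRF.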

[20] = target: D(2) dopamine receptor (Homo sapiens) (UniProt P14416); experiment: Dopamine D2 receptor (DRD2) small molecule antagonists, cell-based qHTS assay (AID 1963595; active = well fitted inhibition curve with a large enough effect in the signal ratio in the repeat runs, with a control signal flat; the % refers to the signal ratio)
Procedure, shortened: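 Human DRD2 antagonist qHTS measuring cAMP by HTRF. The cells are exposed to compound for 10 min, then to NKH477 (200 nM) and quinpirole (12 nM) for 30 min at RT, with Ro20-1724 (0.1 mM) present throughout.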

Measured: Potency

Sequence of KiSS-1 receptor (Homo sapiens) (Q969F8 whole entry, looked up): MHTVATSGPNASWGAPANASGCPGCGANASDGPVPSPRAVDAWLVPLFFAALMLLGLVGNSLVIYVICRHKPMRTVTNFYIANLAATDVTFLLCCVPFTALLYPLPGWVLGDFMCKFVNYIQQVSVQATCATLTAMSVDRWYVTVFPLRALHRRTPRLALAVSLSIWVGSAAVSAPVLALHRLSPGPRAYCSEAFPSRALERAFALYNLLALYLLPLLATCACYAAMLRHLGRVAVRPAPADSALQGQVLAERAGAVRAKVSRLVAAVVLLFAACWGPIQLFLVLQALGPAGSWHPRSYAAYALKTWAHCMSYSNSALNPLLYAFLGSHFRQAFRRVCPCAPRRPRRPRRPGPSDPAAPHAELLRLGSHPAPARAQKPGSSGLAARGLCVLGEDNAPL
Sequence of 5-hydroxytryptamine receptor 2A (Homo sapiens) (P28223 whole entry, looked up): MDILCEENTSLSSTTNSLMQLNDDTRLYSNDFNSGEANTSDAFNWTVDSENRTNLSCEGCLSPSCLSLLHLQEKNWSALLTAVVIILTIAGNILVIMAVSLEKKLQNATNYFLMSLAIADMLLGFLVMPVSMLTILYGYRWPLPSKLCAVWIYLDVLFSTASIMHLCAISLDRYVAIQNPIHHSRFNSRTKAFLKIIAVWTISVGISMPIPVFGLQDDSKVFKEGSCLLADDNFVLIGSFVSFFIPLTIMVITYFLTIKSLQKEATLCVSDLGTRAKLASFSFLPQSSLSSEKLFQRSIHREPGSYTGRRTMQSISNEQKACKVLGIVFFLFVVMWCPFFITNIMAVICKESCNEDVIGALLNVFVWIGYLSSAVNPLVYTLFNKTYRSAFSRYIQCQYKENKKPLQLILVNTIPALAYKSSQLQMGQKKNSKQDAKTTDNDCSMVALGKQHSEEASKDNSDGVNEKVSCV
Sequence of Beta-2 adrenergic receptor (Homo sapiens) (P07550 whole entry, looked up): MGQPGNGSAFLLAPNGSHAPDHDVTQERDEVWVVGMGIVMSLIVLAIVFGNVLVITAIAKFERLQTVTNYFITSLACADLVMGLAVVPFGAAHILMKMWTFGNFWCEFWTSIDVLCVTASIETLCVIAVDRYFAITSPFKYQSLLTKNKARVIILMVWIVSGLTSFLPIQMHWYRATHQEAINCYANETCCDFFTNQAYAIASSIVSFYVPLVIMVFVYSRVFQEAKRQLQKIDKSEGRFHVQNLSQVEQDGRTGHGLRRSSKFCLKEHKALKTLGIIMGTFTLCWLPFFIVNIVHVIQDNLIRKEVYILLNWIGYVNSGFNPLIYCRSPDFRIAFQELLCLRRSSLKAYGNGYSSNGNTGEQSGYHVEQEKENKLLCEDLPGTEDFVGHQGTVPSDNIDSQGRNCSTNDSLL
Sequence of D(2) dopamine receptor (Homo sapiens) (P14416 whole entry, looked up): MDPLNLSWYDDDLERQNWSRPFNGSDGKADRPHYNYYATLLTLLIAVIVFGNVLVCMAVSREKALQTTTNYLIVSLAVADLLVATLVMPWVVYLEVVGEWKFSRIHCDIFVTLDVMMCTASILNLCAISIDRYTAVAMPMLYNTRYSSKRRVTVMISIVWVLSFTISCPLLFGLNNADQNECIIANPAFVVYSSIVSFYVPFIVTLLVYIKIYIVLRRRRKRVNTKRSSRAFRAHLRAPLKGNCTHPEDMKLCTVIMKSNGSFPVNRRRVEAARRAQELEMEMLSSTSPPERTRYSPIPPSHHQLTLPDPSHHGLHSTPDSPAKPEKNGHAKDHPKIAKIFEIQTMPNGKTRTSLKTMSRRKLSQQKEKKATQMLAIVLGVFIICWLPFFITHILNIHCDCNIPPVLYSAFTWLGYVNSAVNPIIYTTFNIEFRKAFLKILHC
Sequence of Muscarinic acetylcholine receptor M1 (Homo sapiens) (P11229 whole entry, looked up): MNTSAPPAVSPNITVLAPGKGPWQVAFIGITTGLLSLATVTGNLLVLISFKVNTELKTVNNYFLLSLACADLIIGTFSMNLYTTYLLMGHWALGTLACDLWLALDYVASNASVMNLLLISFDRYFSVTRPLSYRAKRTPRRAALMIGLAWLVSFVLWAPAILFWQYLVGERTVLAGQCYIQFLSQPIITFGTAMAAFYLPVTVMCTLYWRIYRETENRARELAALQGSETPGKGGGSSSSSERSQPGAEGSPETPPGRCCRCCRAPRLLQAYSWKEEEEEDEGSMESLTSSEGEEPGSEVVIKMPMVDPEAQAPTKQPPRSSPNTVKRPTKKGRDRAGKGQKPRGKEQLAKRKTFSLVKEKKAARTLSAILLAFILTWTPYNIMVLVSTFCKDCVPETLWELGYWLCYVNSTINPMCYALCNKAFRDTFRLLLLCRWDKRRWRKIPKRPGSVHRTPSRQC
Sequence of Gonadotropin-releasing hormone receptor (Homo sapiens) (P30968 whole entry, looked up): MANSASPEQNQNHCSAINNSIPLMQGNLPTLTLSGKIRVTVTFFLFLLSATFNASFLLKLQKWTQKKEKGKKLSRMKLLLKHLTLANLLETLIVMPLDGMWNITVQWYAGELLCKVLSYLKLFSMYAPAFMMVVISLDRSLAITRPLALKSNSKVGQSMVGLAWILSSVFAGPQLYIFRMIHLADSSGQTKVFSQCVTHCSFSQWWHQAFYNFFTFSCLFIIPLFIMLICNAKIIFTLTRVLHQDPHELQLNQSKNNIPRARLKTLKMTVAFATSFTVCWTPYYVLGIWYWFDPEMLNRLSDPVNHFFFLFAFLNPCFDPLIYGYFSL

Cc1c(C(C)C)c(=O)n(-c2ccccc2)n1C
inactive: [1] | [2] | [3] | [4] | [5] | [6] | [7] | [8] | [9] | [10] | [11] | [12] | [13] | [14] | [15] | [16] | [17] | [18] | [19] | [20]

CC1=C(CC=O)C(C)(C)CCC1
inactive: [1] | [2] | [3] | [4] | [5] | [6] | [7] | [8] | [9] | [10] | [11] | [12] | [13] | [14] | [15] | [16] | [17] | [18] | [19] | [20]

O=C(O)CCCc1ccccc1
inactive: [1] | [2] | [3] | [4] | [5] | [6] | [7] | [8] | [9] | [10] | [11] | [12] | [13] | [14] | [15] | [16] | [17] | [18] | [19] | [20]

N#Cc1cscn1
inactive: [1] | [2] | [3] | [4] | [5] | [6] | [7] | [8] | [9] | [10] | [11] | [12] | [13] | [14] | [15] | [16] | [17] | [18] | [19] | [20]

COc1ccc(OC)c(OC)c1
inactive: [1] | [2] | [3] | [4] | [5] | [6] | [7] | [8] | [9] | [10] | [11] | [12] | [13] | [14] | [15] | [16] | [17] | [18] | [19] | [20]

CCCCCO
inactive: [1] | [2] | [3] | [4] | [5] | [6] | [7] | [8] | [9] | [10] | [11] | [12] | [13] | [14] | [15] | [16] | [17] | [18] | [19] | [20]
